Reference: PubChem BioAssay
Active and inactive are the calls of the source.

Key:
[1] = A549 cell viability effects, profiling panel, calcein-AM fluorescence, 48 h, basal (AID 1162); settings: higher = more signal
[2] = adipocyte viability effects, profiling panel, cell-based, 3T3-L1 adipocytes, calcein-AM fluorescence, 48 h, basal (AID 1163); settings: 3T3-L1 adipocytes viability, higher = more signal
[3] = HepG2 cell viability effects, profiling panel, calcein-AM fluorescence, 48 h, basal (AID 1164); settings: higher = more signal
[4] = MM1S cell viability effects, profiling panel, calcein-AM fluorescence, 48 h, basal (AID 1165); settings: higher = more signal;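 note: viability of MM1S multiple myeloma cells under basal unstimulated conditions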
[5] = basal RPMI8226 viability, no added stimulus, profiling panel, cell-based, calcein-AM fluorescence, 48 h, PK04 Diversity Set (AID 1166); settings: RPMI8226 myeloma viability, higher = more signal;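 note: cells grown under basal conditions without added stimulus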
[6] = basal HepG2 mitochondrial membrane potential changes, profiling panel, cell-based, JC-1 fluorescence, 24 h, 100 nL compound (AID 1167); settings: higher = more signal
[7] = basal 3T3-L1 adipocyte mitochondrial potential changes, profiling panel, cell-based, JC-1 fluorescence, 3T3-L1 adipocytes, 24 h, 100 nL compound (AID 1168); settings: JC-1 mitochondrial fluorescence, higher = more signal, called active from +8 up or from −8 down
[8] = basal RPMI8226 mitochondrial membrane potential changes, profiling panel, cell-based, JC-1 fluorescence, 24 h, 100 nL compound (AID 1169); settings: RPMI8226 myeloma, JC-1 mitochondrial potential fluorescence, higher = more signal
[9] = basal MM1S mitochondrial membrane potential changes, profiling panel, cell-based, JC-1 fluorescence, 24 h, 100 nL compound (AID 1170); settings: higher = more signal
[10] = A549 lung cancer cell viability effects, profiling panel, resazurin fluorescence, 24 h, PK04 Diversity Set (AID 1171); settings: higher = more signal, called active from +8 up or from −8 down
Note: test concentration not given here.

| Compound | z-score [1] | z-score [2] | z-score [3] | z-score [4] | z-score [5] | z-score [6] | z-score [7] | z-score [8] | z-score [9] | z-score [10] |
| --- | --- | --- | --- | --- | --- | --- | --- | --- | --- | --- |
| CC(=O)OC[C@H]1O[C@H](C#CCC2CCCCC2)C=C[C@@H]1OC(C)=O | 0.422 | -0.654 | 0.503 | -3.48 | -3.35 | -1.1 | -0.185 (inactive) | -0.605 | -1.99 | -0.389 (inactive) |
| CC(=O)OC[C@H]1O[C@H](CC=NOC(C)CN2CCCCc3nc(C)c(C)cc32)C=C[C@@H]1OC(C)=O (stereo not given in full) | -0.348 | -1.19 | -0.276 | 0.0965 | -1.26 | -0.681 | -1.05 (inactive) | -0.31 | -0.182 | -0.146 (inactive) |
| CCN1C(=O)[C@H]2[C@H]3[C@H](O)[C@H](O)CC(=NNC(=O)OCc4ccccc4)[C@@H]3CC[C@H]2C1=O | -0.0627 | 0.0682 | -0.131 | -0.0309 | 0.718 | -0.653 | -1.19 (inactive) | -0.118 | -0.458 | -0.32 (inactive) |
| C=CCOCC1CN2[C@@H](CC[C@@H](C)[C@@H]2c2ccc(Br)cc2)C(=O)O1 (stereo not given in full) | 0.124 | 0.312 | 0.289 | -0.268 | -0.0306 | 0.506 | -0.809 (inactive) | -0.207 | 0.672 | 0.743 (inactive) |
| COCC#Cc1ccc([C@@H]2N[C@H](C(=O)O)CC[C@H]2C)cc1 | 0.681 | -0.269 | 0.654 | 0.391 | 1.14 | 0.816 | 0.727 (inactive) | -0.859 | 0.839 | -0.488 (inactive) |
| CCOC(=O)[C@H](Cc1ccccc1)NC(=O)CCC1CC(OC(=O)NCc2cccc3ccccc23)CC2(CCCC(COC(=O)NCC3CCCCC3)O2)O1 (stereo not given in full) | 0.391 | 0.146 | -0.574 | -0.0497 | -0.68 | -0.00703 | -0.00973 (inactive) | -0.198 | -0.296 | 0.684 (inactive) |
| COC(=O)[C@H](C)NC(=O)CCC1CC(OC(=O)NCc2cccc3ccccc23)CC2(CCCC(COC(=O)NCCOc3ccccc3)O2)O1 (stereo not given in full) | -0.13 | 0.151 | -1.24 | -3.37 | -3.01 | -0.234 | -0.198 (inactive) | -0.458 | -0.463 | 1.33 (inactive) |
| C[C@]12CCC3c4ccc(OCC5CO5)cc4CCC3C1CC[C@@H]2O (stereo not given in full) | 0.45 | 0.277 | 0.266 | -2.59 | -1.06 | 1.15 | 0.121 (inactive) | 0.0313 | -0.046 | 2.25 (inactive) |
| CCOC(=O)[C@H](Cc1ccccc1)NC(=O)CCC1CC(OC(=O)NCc2ccc3c(c2)OCO3)CC2(CCCC(COC(=O)NCCCN3CCCC3=O)O2)O1 (stereo not given in full) | 0.0325 | 0.484 | -0.152 | -0.59 | -1.6 | 1.97 | -0.654 (inactive) | 0.517 | 0.547 | 0.529 (inactive) |
| O=C1[C@H]2[C@H]3[C@H](O)[C@H](O)CC(=NO[C@@H]4O[C@H](CO)[C@@H](O)[C@H](O)[C@H]4O)[C@@H]3CC[C@H]2C(=O)N1C[C@@H]1CCCO1 | -0.863 | -0.0334 | -0.618 | -0.0584 | -2.03 | -0.42 | -0.0322 (inactive) | 0.0485 | -1.16 | 0.226 (inactive) |
| COC(=O)CC=C[C@@H](C)[C@@H](C=NOC[C@@H](C)[C@H](OCc1ccccc1)C(C)C)OC | -0.37 | -0.0404 | -0.0472 | -0.18 | -0.991 | 0.0695 | -1.61 (inactive) | -0.151 | -0.93 | -0.891 (inactive) |
| CC(=O)OC[C@H]1O[C@H](CC=NO[C@H](C)c2cn([C@@H]3COC[C@H]3O)nn2)C=C[C@@H]1OC(C)=O | 0.674 | 0.062 | 0.631 | 0.621 | 0.479 | 0.00468 | 1.13 (inactive) | 0.418 | -0.466 | -0.145 (inactive) |
| CO[C@@H]1COC(=O)[C@H](COCc2ccccc2)NC(=O)CC=C[C@@H](C)[C@H](OC)COC(=O)[C@@H](C)NC(=O)CC=C[C@H]1C | 0.759 | 0.0006 | 0.56 | 0.208 | -1.54 | 0.648 | -0.828 (inactive) | 0.402 | -0.343 | 0.846 (inactive) |
| C=CC[C@@H]1C=C[C@H](Oc2ccc(C)cc2)[C@@H](COC(=O)NCc2cccc3ccccc23)O1 | -0.273 | 0.479 | -0.542 | -1.41 | -1.71 | 0.294 | -0.483 (inactive) | 0.78 | 0.147 | 1.99 (inactive) |
| O=C1[C@H]2[C@H]3[C@H](O)[C@H](O)CC(=NO[C@@H]4O[C@H](CO)[C@@H](O)[C@H](O)[C@H]4O)[C@H]3CC[C@H]2C(=O)N1C[C@@H]1CCCO1 | 0.676 | -0.568 | 0.184 | 0.7 | 0.269 | 0.607 | 0.572 (inactive) | 0.39 | -1.13 | -0.6 (inactive) |
| CCC1=NOC(CCC2CC(OC(=O)NCc3cccc4c3OCO4)CC3(CCCC(COC(=O)NCCc4ccc(Cl)cc4)O3)O2)C1 (stereo not given) | -0.584 | -0.55 | -0.303 | 0.396 | -0.961 | -0.803 | 0.453 (inactive) | 0.0772 | -0.398 | 0.137 (inactive) |
| COC(=O)CC=C[C@@H](C)[C@@H](C=NOC[C@@H](O)COCc1ccco1)OC | 1.3 | -0.921 | 0.436 | 0.195 | 0.598 | -0.327 | 0.499 (inactive) | 0.501 | -0.281 | -0.329 (inactive) |
| CCOC(=O)CCN1C(=O)[C@H]2[C@H]3[C@H](O)[C@H](O)CC(=NNC(=O)OCc4ccccc4)[C@H]3CC[C@H]2C1=O | 0.391 | 1.33 | -0.222 | 0.357 | -0.0554 | -0.952 | -0.223 (inactive) | -0.0449 | 0.435 | -0.367 (inactive) |
| COC(=O)CC=C[C@@H](C)[C@@H](C=NOC[C@@H](O)[C@H]1O[C@@H]2OC(C)(C)O[C@@H]2[C@H]1O)OC | 0.218 | 0.0495 | 0.0068 | -0.952 | 0.216 | 0.103 | -0.637 (inactive) | -0.199 | 0.781 | -0.743 (inactive) |
| CC(C)(C)N1C(=O)[C@H]2[C@H]3[C@H](O)[C@H](O)CC(=NOC[C@@H](O)COCc4ccco4)[C@H]3CC[C@H]2C1=O | -0.0309 | 0.676 | 0.082 | 0.406 | -0.139 | -0.368 | 0.856 (inactive) | -0.631 | -0.914 | -0.679 (inactive) |
| CO[C@H]1C[C@@H]2C[C@H](O)CC(CC(=O)O[C@@H](C=CCC(C)C)C[C@@H]3CC[C@H](C)[C@@H](C1)O3)O2 | 0.366 | 0.128 | 0.341 | 0.283 | 0.624 | -0.427 | -0.975 (inactive) | 0.392 | -0.49 | -0.0031 (inactive) |
| CCOC(=O)NN=C1C[C@@H](O)[C@@H](O)[C@@H]2[C@@H]3C(=O)N(CC)C(=O)[C@@H]3CC[C@H]12 | 0.258 | -0.588 | 0.527 | 0.464 | 0.268 | 0.987 | -0.557 (inactive) | -0.241 | -0.809 | -0.653 (inactive) |
| C=CC[C@@H]1C=C[C@H](ON=C2C[C@@H](O)[C@@H](O)[C@@H]3[C@@H]4C(=O)N(CC)C(=O)[C@@H]4CC[C@@H]23)[C@@H](CO)O1 | -0.98 | 1 | 0.281 | -1.44 | -1.23 | -0.495 | 0.265 (inactive) | 0.216 | -0.354 | -0.28 (inactive) |
| CC(C)=CCCC(C)=CCON=C1C[C@@H](O)[C@@H](O)[C@@H]2[C@@H]3C(=O)N(Cc4ccc5c(c4)OCO5)C(=O)[C@@H]3CC[C@H]12 | -0.0007 | 0.0614 | -0.579 | -2.32 | -1.31 | -0.214 | -0.412 (inactive) | -0.655 | -0.488 | -0.0045 (inactive) |
| COc1ccc(COC(=O)NN=C2C[C@@H](O)[C@@H](O)[C@@H]3[C@@H]4C(=O)N(Cc5ccccc5)C(=O)[C@@H]4CC[C@@H]23)cc1 | -0.178 | -0.641 | -0.13 | 0.458 | 1.61 | 0.335 | -0.289 (inactive) | 0.76 | -1.46 | 0.399 (inactive) |
| CC(=O)OC[C@H]1O[C@@H](ON=C(C)CCC(=O)OC[C@H]2O[C@H](C#Cc3ccccc3)C=C[C@@H]2Oc2ccc(C)cc2)[C@H](OC(C)=O)[C@@H](OC(C)=O)[C@@H]1OC(C)=O | 0.16 | 0.57 | -0.325 | 0.0628 | -0.062 | 0.632 | -1.55 (inactive) | 0.393 | 0.69 | 0.221 (inactive) |
